Results published in PubChem BioAssay.

Each compound was assayed on Plasmodium falciparum Sir2 (PF13_0152, Sir2A) (assay: pfSir2 binders on small-molecule microarrays, primary screen, biochemical, small-molecule microarray, 635 nm fluorescence (AID 1098;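 further: score merges spot fluorescence intensity with its signal-to-noise ratio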)). Details: small-molecule microarray binding, fluorescence 635 nm; higher = more signal.

Compound	composite z-score
COc1ccc([Si](C)(C)[C@@H]2[C@@H](CC(=O)N3Cc4ccccc4C[C@H]3CO)O[C@]3(C(=O)N(C)c4ccccc43)[C@H]2C)cc1	1.22
O=C(N1CCCCC1)[C@@]1(CCS(=O)(=O)c2ccccc2)COC(c2ccc(OCCCO)cc2)=N1	1.38
O=C1NC(=O)C2C1C=CC(C(O)CCc1ccccc1)N2Nc1ccc(Cl)cc1Cl (stereo not given)	0.187
C=CCC(OC(C)=O)[C@@H]1[C@@H](N(Cc2cc3ccccc3o2)C(=O)c2ccc(-c3ccccc3)cc2)c2cc(OCCCO)ccc2N1C(=O)c1ccc2ccccc2c1 (stereo not given in full)	0.187
CCOC(=O)C[C@H]1[C@H](OC(=O)Cc2ccc3c(c2)OCO3)[C@@H](NC(=O)Cc2ccc(OC)cc2)c2cc(OCCCO)ccc2N1C(=O)c1ccc2ccccc2n1	0.0382
COC(=O)c1c2oc(c1C(=O)OC)C(=O)N(Cc1ccccc1)Cc1cn(nn1)C[C@H](Cc1ccccc1)NC(=O)N[C@H](CO)CC2	0.909
NC(N)=NCCCn1cc(CNC(=O)[C@@H](N)Cc2ccccc2)nn1	1.23
NC(=O)N1C(=O)C2C(C1=O)C1C=C(CCCO)C2C(c2cccs2)N1Cc1cccc(OC(F)(F)F)c1 (stereo not given)	1.41
CCOC(=O)C[C@H]1[C@H](OC(=O)c2cc3ccccc3oc2=O)[C@@H](NC(=O)Cc2ccc(OC)cc2)c2cc(OCCCO)ccc2N1C(=O)c1ccc2ccccc2n1	0.195
COCCOC(=O)N1C(=O)[C@@]2(c3cc(C#CC4=CCCCC4)ccc31)[C@H](c1ccc(OCCO)cc1)N1[C@H](c3ccccc3)[C@H](c3ccccc3)OC(=O)[C@H]1[C@@H]2C(=O)NC[C@H](O)c1ccccc1	1.44
